# Test results reported in PubChem BioAssay (NCATS).
# Records with an inconclusive call do not appear. Unmarked numbers belong to inactive results. Calls follow the shape of the dose curve; as a rule, active = well fitted inhibition curve with a large enough effect; inconclusive = small, poorly fitted or top-dose-only effect; inactive = flat fitted curve, though single readings scatter.
# Test system: HEK293
# Assay: Cytotoxic Profiling of Annotated Libraries Using Quantitative High-Throughput Screening (AID 1296008); also: nearly all actives have a fitted effect of over 60% in size
# Conditions: Five cell lines viability, CellTiter-Glo ATP luminescence, 48-72 h; max response: stronger effect = lower value
# Summary of the method: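 Cells exposed to compounds for 48 or 72 hr at 37 degrees Celsius. Viability read as ATP-coupled luminescence with CellTiter-Glo after 10 min at room temperature.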
# % is scaled to controls: 0 for no effect and ±100 for the full control effect.
row,Compound,max response [%]
1,CC1CC(=O)[C@]2(O)C(C(=O)OCCc3ccc(O)c(O)c3)=CO[C@@H](O[C@@H]3O[C@H](CO)[C@@H](O)[C@H](O)[C@H]3O)[C@H]12 (stereo not given in full),-8.88
2,COc1cc(/C=C/C(=O)OC[C@H]2O[C@@H](OC3OC=C(C(=O)O)C4C(O)CC(C)(O)C34)[C@H](O)[C@@H](O)[C@@H]2O)cc(OC)c1O (stereo not given in full),-83.6
3,CC(=O)OC[C@]12[C@@H](OC(=O)c3ccoc3)C[C@@H]3[C@@H](OC(C)=O)[C@]1(OC3(C)C)[C@@](C)(O)C[C@H](OC(=O)c1ccoc1)[C@@H]2OC(=O)c1ccoc1,-2.85
4,CC(=O)O[C@H]1C[C@@H](O)C(C)(C)C2C[C@@H](OC(C)=O)[C@]3(C)C(CC[C@@]4(C)[C@H](c5ccoc5)OC(=O)[C@H]5O[C@]543)[C@]21C (stereo not given in full),-3.17
5,CC(=O)OC12CC(C)C(O)C1/C=C(/COC1OC(CO)C(O)C(O)C1O)CCC1C(/C=C(\C)C2=O)C1(C)C (stereo not given),-3.67
6,C=C(CCO[C@@H]1O[C@H](CO)[C@@H](O)[C@H](O)[C@H]1O)C(=O)O,-3.91
7,Cc1cc(C(=O)N2Cc3cnn(C)c3Nc3ccccc32)ccc1CNC(=O)N1CCN(Cc2cc(O)cc(O)c2)CC1,-0.745
8,O=C(O)C1(c2ccc(-c3ccc(Cl)c(Cl)c3)c(F)c2)CC1,-11.7
9,C[C@@H]1O[C@@H](O[C@H]2[C@H](OC(=O)[C@]34CCC(C)(C)C[C@H]3C3=CCC5[C@@]6(C)C[C@@H](O)[C@@H](O)[C@@](C)(CO)C6[C@H](O)C[C@@]5(C)[C@]3(C)CC4)OC[C@H](O)[C@@H]2O)[C@H](O)[C@H](O)[C@H]1O[C@@H]1OC[C@@H](O)[C@H](O[C@H]2O[C@H](C)[C@@H](O)[C@H](O)[C@@H]2O)[C@H]1O (stereo not given in full),-0.607
10,COc1cc(C(=O)OC[C@@]2(O)CO[C@@H](O[C@H]3[C@H](Oc4ccc(O)cc4)O[C@H](CO)[C@@H](O)[C@@H]3O)[C@@H]2O)cc(OC)c1O,-3.3
11,COc1cc(C2Oc3c(OC)cc(CCCO)cc3C2CO)ccc1O (stereo not given),3.43
12,CC1(C)C[C@H]2C=C(C=O)[C@]3(C(=O)O)C[C@]3(C)[C@H]2C1,-14
13,CC(C)=CCC[C@](C)(O[C@@H]1O[C@H](CO[C@@H]2OC[C@H](O)[C@H](O)[C@H]2O)[C@@H](O)[C@H](O)[C@H]1O)[C@H]1CC[C@]2(C)[C@@H]1[C@H](O)C[C@@H]1[C@@]3(C)CC[C@H](O[C@@H]4O[C@H](CO)[C@@H](O)[C@H](O)[C@H]4O[C@@H]4O[C@H](CO)[C@@H](O)[C@H](O)[C@H]4O)C(C)(C)[C@@H]3CC[C@]12C,3.96
14,O=C(O)CC(CCc1ccccc1)OC1OC(CO)C(O)C(O)C1O (stereo not given),-5.21
15,CC(C)(Oc1ccc(-c2nc3cc(Cl)ccc3s2)cc1)C(=O)O,-8.75
16,COc1c2c(c(C)c3c1C(=O)OC3)OC1(C)CC(O)C34OC(O)(CCC3(C)C1C2)OC4(C)C (stereo not given),-9.5
17,C=C1C2(C)CC3C4(C)OC(C5OC56C4=CC(=O)OC6(C)C)C3(C)C13C(=O)OC(C)C3(O)C2=O (stereo not given),-4.51
18,CC(=O)OC/C(=C/C(=O)O)CC[C@@H]1C(CO)=CC[C@@H]2C(C)(C)CCC[C@@]12C,1.68
19,COc1cc(/C=C/c2ccccc2)c(C(=O)O)c(O)c1CC=C(C)C,2.12
20,COc1cc2c(cc1O)C(c1ccc(O)cc1)C(C)C(C)C2 (stereo not given),-21.2
21,COc1c(O[C@@H]2O[C@H](CO)[C@@H](O)[C@H](O)[C@H]2O)c(CCC(=O)O)cc2ccoc12,-0.3
22,C=C1[C@H](OC(C)=O)[C@H]2[C@@H](OC(=O)c3ccccc3)[C@@H](C)C[C@]2(O)[C@@H](OC(C)=O)[C@H](C)/C=C/C(C)(C)C(=O)[C@H](OC(C)=O)[C@H]1OC(C)=O,-5.03
23,CC1(C)CCC[C@@]2(C)[C@H]1[C@H](O)C=C(CO)[C@]2(O)CO,-0.502
24,NC(=O)[C@@H]1CC[C@H](c2ccc(OCc3ccccc3F)cc2)N1,2.17
25,CC1=C(CC/C(C)=C/C(=O)O)[C@@]2(C)CCCC(C)(C)C2CC1=O (stereo not given in full),-5.92
26,COc1ccc(-c2ccn(CC[C@](C)(C(=O)NO)S(C)(=O)=O)c(=O)c2)c(F)c1,-10.7
27,CC(O)CCc1ccc(O[C@@H]2O[C@H](CO)[C@@H](O)[C@H](O)[C@H]2O)cc1 (stereo not given in full),3.66
28,O=C(O)Cc1cn([C@@H]2O[C@H](CO)[C@@H](O)[C@H](O)[C@H]2O[C@@H]2O[C@H](CO)[C@@H](O)[C@H](O)[C@H]2O)c2ccccc12,2.13
29,C/C(=C\C(=O)C[C@@]12C(=O)O[C@]3(C)CC[C@H]1C[C@H]23)C(N)=O,-18.5
30,C[C@@H]1C[C@@H](O)[C@@]2(CO)C(CO)=CCC[C@@H]2[C@@]12C[C@@H](c1ccoc1)OC2=O,4.88
